Most compounds without a hit are left out; they make up all but 6.9% or so of the library.
SW480 rereplic = A quantitative high throughput screen for small molecules that induce DNA re-replication in SW480 colon adenocarcinoma cells | SW480 DNA re-replication, Hoechst DNA content imaging, 48 h | hit rate 1.8% among 340,000 | Potency, µM (doses to about 46.1 µM), most hits filed as activators | AID 624297, 2012; also: nearly all actives have a fitted effect of over 55% in size
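Quantitative HTS format with DMSO vehicle controls; 48 hr drug incubation at 37 C, then 40 min Hoechst staining and scanning imager measurement at 405 nm excitation.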
MCF10A rereplic = A quantitative high throughput screen for small molecules that induce DNA re-replication in MCF 10a normal breast cells | MCF 10A DNA re-replication, Hoechst nuclear intensity, 48 h | Potency, µM (highest dose often 46.1 µM), actives largely listed as activators | hit rate 2.9% among 350,000; also: nearly all actives have a fitted effect of over 50% in size
Vif-APOBEC3F blk = qHTS for Inhibitors of Vif-A3F Interactions: qHTS. Potency, µM (titrated, usually from 46.1 µM). HeLa A3F-eYFP + Vif (tagged APOBEC3F with the HIV-1 protein that degrades it), YFP fluorescence increase. AID 602313, 2012. hit rate 0.2% among 390,000; also: nearly all actives have a fitted effect of over 65% in size
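HeLa cells stably expressing A3F-eYFP plus Vif, plated and incubated overnight at 37 deg C, then exposed to compounds overnight at 37 deg C. Blocked degradation read as raised yellow fluorescence (Ex 488/Em 500-530).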
Vif-APOBEC3G blk = qHTS for Inhibitors of Vif-A3G Interactions: qHTS; HeLa A3G-eYFP + Vif (tagged APOBEC3G with the HIV-1 protein that degrades it), YFP fluorescence, overnight; Potency, µM (highest dose often 46.1 µM), most hits filed as inhibitors; AID 602310, 2012; DNA dC->dU-editing enzyme APOBEC-3G (Homo sapiens), Q9HC16; hit rate 0.076% among 410,000; also: nearly all actives have a fitted effect of over 60% in size
Target sequence (Q9HC16 whole entry, looked up): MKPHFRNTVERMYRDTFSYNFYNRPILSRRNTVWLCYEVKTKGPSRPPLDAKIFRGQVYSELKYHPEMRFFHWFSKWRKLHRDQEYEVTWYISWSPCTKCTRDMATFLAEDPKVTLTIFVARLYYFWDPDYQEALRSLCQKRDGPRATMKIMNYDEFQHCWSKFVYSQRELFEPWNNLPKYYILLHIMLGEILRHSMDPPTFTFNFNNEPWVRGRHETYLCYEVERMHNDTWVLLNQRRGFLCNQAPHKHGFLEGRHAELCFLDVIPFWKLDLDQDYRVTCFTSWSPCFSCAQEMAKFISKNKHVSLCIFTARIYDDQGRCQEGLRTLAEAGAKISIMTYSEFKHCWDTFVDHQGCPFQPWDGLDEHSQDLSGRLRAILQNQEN
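HeLa cells stably expressing Vif and C-terminally eYFP-tagged A3G, seeded overnight at 37 deg C, then exposed to compound by pintool overnight at 37 deg C. Rise in yellow fluorescence (Ex 488/Em 500-530, Acumen) marks blocked Vif-driven A3G degradation.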
IL-1B inflam inh = qHTS for Inhibitors of Inflammasome Signaling: IL-1-beta AlphaLISA Primary Screen; THP-1 LPS/ATP IL-1B secretion, AlphaLISA, 16 h; stronger effect = lower value; activity change, % at 57.5 µM; hit rate 4.7% among 360,000; in the data active = activity change below about -50%; inconclusive = mostly about -30% to -49%
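Secreted IL-1B measured by AlphaLISA bead assay after 16 h compound exposure of THP-1 cells; compounds (final up to 57.5 uM) added 1 h before LPS (250 ng/mL) and ATP (1.25 mM) stimulation; lower signal means less secretion.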
Giardia kill = Small Molecules that selectively kill Giardia lamblia: qHTS; hit rate 0.15% among 340,000; activity change, % at 7.66 µM, hits read low; Giardia lamblia trophozoite viability; in the data active = activity change below about -80%; inconclusive = between about -30% and that limit;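 also: parasites exposed to compound for two days anaerobically before the ATP read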
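Luminescent ATP signal served as the viability read-out, measured 15-30 min after adding ATP detection reagent to trophozoites that had been incubated with compounds for 48 hrs at 37 deg C anaerobically at 100 cells/well.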
Large screens that a line does not name were inactive. Unless noted, calls follow the shape of the dose curve; as a rule, active = well fitted curve in the direction sought with a large enough effect; inconclusive = small, poorly fitted or top-dose-only effect, or another doubt; inactive = no such curve, though single readings can be large; an effect the other way counts as inactive or inconclusive.

O=[N+]([O-])c1ccc(CN2CCN(c3ccc(Cl)cc3)CC2)o1	Giardia kill -94
CC1(C(=O)Nc2ccc(F)c(Cl)c2)Cc2c(-c3ccc(C(N)=O)cc3)ccnc2O1 (centres undefined)	IL-1B inflam inh -79 (no result: SW480 rereplic, MCF10A rereplic, Vif-APOBEC3F blk, Giardia kill)
Cc1ccc(-c2[nH]nc(N)c2N=Nc2ccccc2C)cc1	SW480 rereplic inconclusive, MCF10A rereplic inconclusive, IL-1B inflam inh inconclusive
COc1ccc(C(=O)n2c(-c3ccco3)nc3ccccc32)cc1	SW480 rereplic 18µM, MCF10A rereplic 8.9µM
COCCn1c(SCc2nc3sc(C(=O)OC)c(C)c3c(=O)[nH]2)nc2ccccc21	Vif-APOBEC3F blk inconclusive
Cc1ccccc1C(=O)O/N=C(\N)Cc1cccs1	SW480 rereplic inconclusive, IL-1B inflam inh -60.9
CC(C)c1cc(C(C)C)c(S(=O)(=O)N2CCNCC2)c(C(C)C)c1	SW480 rereplic inconclusive, MCF10A rereplic inconclusive, IL-1B inflam inh -81
O=C(Nc1nc(COc2ccccc2)cs1)C12CC3CC(CC(C3)C1)C2	MCF10A rereplic 8.2µM
Nc1ccc(Oc2cc(N)cc(Oc3ccccc3)c2)cc1	MCF10A rereplic inconclusive, IL-1B inflam inh inconclusive, Giardia kill inconclusive
Cc1ccc(O/C=C2/Nn3c(nnc3-c3cc(-c4ccccc4)n[nH]3)S2)cc1	none (no result: SW480 rereplic, MCF10A rereplic, Vif-APOBEC3F blk, IL-1B inflam inh)
Cc1ccc(NC(=O)c2ccc([N+](=O)[O-])o2)c(C)c1	SW480 rereplic inconclusive, MCF10A rereplic inconclusive, Vif-APOBEC3G blk inconclusive, IL-1B inflam inh -68, Giardia kill -90
COC(=O)C(C(C)C)N1CC(=O)c2ccccc2S1(=O)=O (centres undefined)	none (no result: SW480 rereplic, MCF10A rereplic, Vif-APOBEC3F blk, IL-1B inflam inh)
CC(S(=O)(=O)c1ccccc1)S(=O)(=O)c1ccccc1	none (no result: SW480 rereplic, MCF10A rereplic, Giardia kill)
O=S(=O)(Nc1cccc2[nH]ncc12)c1cccs1	none
Cc1nc2sccn2c(=O)c1CCN1CCC(=C(c2ccc(F)cc2)c2ccc(F)cc2)CC1	SW480 rereplic inconclusive, MCF10A rereplic 2.1µM, IL-1B inflam inh inconclusive
C[C@@H]1C[C@H]2[C@H]3C[C@@H](F)C4=CC(=O)C=C[C@]4(C)[C@@]3(Cl)[C@@H](O)C[C@@]2(C)[C@@H]1C(=O)COC(=O)C(C)(C)C	none (no result: Vif-APOBEC3F blk, Vif-APOBEC3G blk, IL-1B inflam inh, Giardia kill)
COC(=O)C1CCCCN1C(=O)CCc1nnc(CCc2c[nH]c3ccccc23)o1 (centres undefined)	none
O=C(CCCN1C(=O)/C(=C\c2cccc(Br)c2)SC1=S)Nc1cccnc1	MCF10A rereplic 8.2µM, IL-1B inflam inh -51
Cc1ccc(-n2c(=O)c3oc4ccccc4c3n(CC(=O)Nc3ccccc3)c2=O)cc1C	none (no result: SW480 rereplic, MCF10A rereplic, IL-1B inflam inh, Giardia kill)
CCC1=C(OC(=O)N(CC)CC)N2C(=O)OC(=NCCc3c[nH]c4ccccc34)[C@]2(Cc2ccccc2)[C@H]2C1=CC[C@H]1C(=O)N(C)C(=O)[C@H]12	IL-1B inflam inh -52.5
O=C(c1ccc(COc2ccc(Cl)cc2)o1)N1N=C(C(F)F)CC1(O)C(F)F (centres undefined)	MCF10A rereplic inconclusive, IL-1B inflam inh -74
CCN(CC)S(=O)(=O)c1ccc(N=NC2=C(O)CC(C)(C)CC2=O)cc1	IL-1B inflam inh -55.4
Cc1nn(-c2ccccc2)c(Cl)c1/C=N/Nc1nc2ccccc2[nH]1	SW480 rereplic inconclusive, MCF10A rereplic 7.3µM
CCOC(=O)c1ccc(NC(=O)Nc2ccon2)cc1	SW480 rereplic inconclusive, MCF10A rereplic 1.3µM
CCN(CC)S(=O)(=O)c1ccc2c(c1)nc(CN(C)C(=O)Nc1ccc(F)cc1)n2C	none (no result: SW480 rereplic, MCF10A rereplic, IL-1B inflam inh, Giardia kill)
COC(=O)[C@@]1(Cc2ccc(OC)cc2)[C@@H]2[C@@H](CC(=O)[C@H]2CC(=O)C(=O)N(C)C)CN1C(=O)c1ccccc1	MCF10A rereplic inconclusive
COc1ccc(S(=O)(=O)N(CC(=O)Nc2ccc(OC)cc2OC)c2ccc(Cl)cc2)cc1	none (no result: SW480 rereplic, MCF10A rereplic, IL-1B inflam inh, Giardia kill)
COc1ccccc1CNC(=O)c1c(O)nc2c(C)cccn2c1=O	none (no result: SW480 rereplic, MCF10A rereplic, IL-1B inflam inh, Giardia kill)
COc1ccc(Nc2nc3cc(Cl)c(Cl)cc3n3cnnc23)cc1Cl	Vif-APOBEC3F blk inconclusive (no result: SW480 rereplic, MCF10A rereplic, IL-1B inflam inh, Giardia kill)
Cc1ccc2nc(Cl)c(/C=N/NC(=O)[C@H]3C[C@@H]3c3ccccc3)cc2c1	SW480 rereplic inconclusive, MCF10A rereplic 8.2µM
CC12CCC=CC1C(c1cccc([N+](=O)[O-])c1)N(Cc1ccccc1)C2=O (centres undefined)	none (no result: SW480 rereplic, MCF10A rereplic, Vif-APOBEC3F blk, IL-1B inflam inh)
c1ccc(-c2nc3ccccn3c2NC2CCCC2)nc1	none
Nc1nc2ccccc2n1/N=C/c1ccc(Br)cc1	none
CCOc1ccc(C(CC(=O)Nc2cc(C)c(Cl)cc2OC)N2Cc3ccccc3C2=O)cc1OC (centres undefined)	none (no result: SW480 rereplic, MCF10A rereplic, IL-1B inflam inh, Giardia kill)
CC1(C)Oc2ccc3ccc(=O)oc3c2/C(=C/Nc2ccccn2)C1=O	none
Cn1c2ccccc2c2cc([N+](=O)[O-])ccc21	none
Cc1cccc(C(=O)NCC(=O)OCC(=O)c2ccc3ccccc3c2)c1	none (no result: SW480 rereplic, MCF10A rereplic, Vif-APOBEC3F blk, IL-1B inflam inh)
COc1ccc(C2/C=C\CN(S(=O)(=O)c3ccc(C)cc3)C(Cc3ccccc3)C(=O)N2Cc2ccc(F)cc2)cc1 (centres undefined)	none (no result: SW480 rereplic, MCF10A rereplic, Vif-APOBEC3F blk, IL-1B inflam inh)
COc1ccccc1CN(C)C(=O)C(NC(=O)Cc1cccc2ccccc12)C(C)C (centres undefined)	SW480 rereplic inconclusive, IL-1B inflam inh -62
Cc1ccc(-n2cnc3cc(C(=O)NCc4ccccc4Cl)ccc32)c(C)c1	none (no result: SW480 rereplic, MCF10A rereplic, IL-1B inflam inh, Giardia kill)
CSc1ccc(CNC(=O)Cn2nc(N3CCN(c4ccccc4)CC3)ccc2=O)cc1	none (no result: SW480 rereplic, MCF10A rereplic, IL-1B inflam inh, Giardia kill)
COc1ccc(OC)c(NC(=O)N(C)CCc2c(C)nn(C)c2C)c1	none (no result: SW480 rereplic, MCF10A rereplic, IL-1B inflam inh, Giardia kill)
CN(C)CCCNC(=O)C[C@H]1C[C@H](C(=O)N2CCCCC2)[C@@]2(C)c3[nH]c4cc(-c5ccco5)ccc4c3CCN2C1=O	SW480 rereplic 2.06µM, MCF10A rereplic inconclusive, Vif-APOBEC3F blk inconclusive, Vif-APOBEC3G blk inconclusive
COc1ccc(Cl)cc1C(Nc1cccnc1)c1ccc2cccnc2c1O (centres undefined)	SW480 rereplic 7.31µM, MCF10A rereplic inconclusive, Vif-APOBEC3G blk inconclusive, IL-1B inflam inh -66.4
Cc1cccc(NC(c2ccc(O)cc2)c2ccc3ccc(C)nc3c2O)n1 (centres undefined)	SW480 rereplic inconclusive, MCF10A rereplic inconclusive, IL-1B inflam inh -71
Cc1ccc(C)c(N2CCN(S(=O)(=O)c3c(C)noc3/C=C/N(C)C)CC2)c1	MCF10A rereplic 21µM

Screening data from PubChem.
